Counter-ions that a name gives are not always drawn. The campaign covered roughly 2,100 compounds. About 180 (8.6%) showed an effect of 50% or more. Only a selection was taken, and strong results are over-represented in it overall.

In the experiment the test system is MOLM1 and UCSD/AML1 (averaged). The experiment in a line: cell viability relative to DMSO control (POC); higher = less growth inhibition. To be noted: 1 µM; 72 h. As to the method:
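Primary viability screen in the 3q26 EVI1-high AML cell lines MOLM1 and UCSD/AML1 (1.5e3 cells/well, 384-well), compounds at 1 uM for 72 h. ATP CellTiter-Glo read-out given as percent of viable cells over DMSO control (POC), averaged over duplicates. DMSO was the negative control and 5 uM etoposide the positive control. This mapping covers the MicroSource Spectrum and Selleck anticancer libraries (drug names).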
Turning to `C/C=C(\C)C(=O)O[C@@H]1c2c(ccc3ccc(=O)oc23)OC(C)(C)[C@@H]1OC(C)=O`, the cell viability (usually a read-out of living cells in per cent, often relative to untreated cells) is 101%. In the case of `N[C@@H](Cc1c[nH]c2ccccc12)C(=O)O` it was 89.5%; in that of `OCc1c[nH]c2ccccc12`, 87.2%.

As for `c1ccc2c(CCNc3ccc(Nc4ccncc4)cc3)c[nH]c2c1`, the cell viability came to 43.4%. For `Cc1cc(O)c(C=O)c(O)c1C(=O)O`, the cell viability was determined as 121%.

As for `CC(=O)Oc1ccc2c(c1C(C)C)CCC1C(C)(C)CCC[C@]21C` (some centres not stated), the cell viability amounted to 91.9%. In the case of `CC1(C)CC23C(=O)CCC(O)C2(C)CCC13` (configuration not stated) it was 96.7%; in that of `CN1CCC(c2c(O)cc(O)c3c(=O)cc(-c4ccccc4Cl)oc23)C(O)C1` (configuration not stated) [Flavopiridol (Alvocidib) HCl], 1.36%; in that of `CC(C)CCC[C@@H](C)[C@H]1CC[C@H]2[C@@H]3C(=O)C=C4C[C@@H](O)CC[C@]4(C)[C@H]3CC[C@]12C`, 95.7%. With `CCN(CC)CCNC(=O)COc1ccc(OC)cc1`, the cell viability came to 97.5%. As for `CCN(CC)CCCCNc1ncc2cc(-c3cc(OC)cc(OC)c3)c(NC(=O)NC(C)(C)C)nc2n1`, the cell viability came to 36.8%. In the case of `Nc1nc(Nc2ccc(S(N)(=O)=O)cc2)nn1C(=O)c1c(F)cccc1F` it was 53.8%; in that of `CC(O)Cn1cnc2c1c(=O)n(C)c(=O)n2C` (configuration not stated), 94.4%. The same measure for `Cn1c(=O)c2c(ncn2CC(O)CO)n(C)c1=O` (configuration not stated): 103%; for `Cn1c(=O)c(F)c(Nc2ccc(I)cc2F)c2c(=O)n(C[C@@H](O)CO)cnc21`: 24.8%.

Consider `CC(C)c1cccc(=O)c(O)c1`, for which the cell viability worked out at 93.6%. Take `COc1cc2ccc(=O)oc2c(O)c1O`: the cell viability was found to be 88.3%. As for `CC1(O)CC2C(CC1O)C2(C)C` (configuration not stated), the cell viability was determined as 87.5%. `COc1cc(-c2coc3cc(OCc4ccccc4)c(OC)c(O)c3c2=O)cc(O)c1OC`: the cell viability was 95.2%. As for `NC(Cn1ccc(=O)c(O)c1)C(=O)O` (configuration not stated), the cell viability was 92.7%. The same measure for `CC(=O)O[C@@H]1C[C@H]2C(C)(C)[C@@H](O)CC[C@]2(C)[C@H]2CC[C@@]3(C)[C@H](c4ccoc4)OC(=O)[C@H]4O[C@]43[C@@]21C` [beta-DIHYDROGEDUNOL]: 90.3%; for `CC(=O)N[C@@H](Cc1c[nH]c2ccccc12)C(N)=O`: 101%. On to `CC(=O)N[C@@H](Cc1c[nH]c2ccccc12)C(=O)O`, for which the cell viability was 106%.

With `CC(C)C[C@@H](NC(=O)[C@H](C)NC(=O)CNC(=O)[C@@H](NC=O)C(C)C)C(=O)N[C@@H](C)C(=O)N[C@@H](C(=O)N[C@H](C(=O)N[C@H](C(=O)N[C@@H](Cc1c[nH]c2ccccc12)C(=O)N[C@H](CC(C)C)C(=O)N[C@@H](Cc1c[nH]c2ccccc12)C(=O)N[C@H](CC(C)C)C(=O)N[C@@H](Cc1c[nH]c2ccccc12)C(=O)N[C@H](CC(C)C)C(=O)N[C@@H](Cc1c[nH]c2ccccc12)C(=O)NCCO)C(C)C)C(C)C)C(C)C`, the cell viability came to 5.86%.

In the case of `CC1(C)CC2C1CCC1(C)OC1CCC2(C)O` (configuration not stated), the cell viability was 95.8%. On to `Cc1cc(O)c(C)c(O)c1C(=O)O`, for which the cell viability stood at 97.3%.

With `O=C(NC1CCNCC1)c1n[nH]cc1NC(=O)c1c(Cl)cccc1Cl`, the cell viability worked out at 13.3%.

On to `NC1=NCCN1CC(=O)O`, for which the cell viability was found to be 95.6%. In the case of `CC(C)(C)Cn1c(N)nc2ccc(-c3[nH]c(C(C)(C)C)nc3-c3ccc(F)cc3)nc21` it was 91%; in that of `C[C@@H](Oc1cc(-c2cnn(C3CCNCC3)c2)cnc1N)c1c(Cl)ccc(F)c1Cl`, 21.4%. The same measure for `NC(=O)Nc1sc(-c2ccc(F)cc2)cc1C(N)=O`: 42.3%; for `OC[C@H]1O[C@@H](O[C@H]2[C@H](O)[C@@H](O)[C@@H](O)O[C@@H]2CO)[C@H](O)[C@@H](O)[C@@H]1O`: 105%. In the case of `CCC(=O)OC1[C@@H]2CC3=C4CC(=O)O[C@@H](c5ccoc5)[C@]4(C)CCC3[C@@](C)(C2=O)[C@@H](CC(=O)OC)C1(C)C` (some centres not stated) it was 88.5%; in that of `COc1ccc(-c2coc3c(OC)c(OC)cc(O)c3c2=O)cc1`, 101%; in that of `C#CCCCCCCCCCCCC(O)CC(O)COC(C)=O` (configuration not stated), 88.5%. `COc1ccc2c(c1)CC[C@@H]1[C@@H]2CC[C@]2(C)[C@@H](O)CC[C@@H]12`: the cell viability stood at 96.8%. The same measure for `COc1cc2c(cc1O)CC[C@@H]1[C@@H]2CC[C@]2(C)[C@@H](O)CC[C@@H]12` [2-Methoxyestradiol]: 13.7%.

For the molecule `C[C@]12CC[C@@H]3c4ccc(O)cc4CC[C@H]3[C@@H]1CC[C@@H]2O`, the cell viability is 91.5%. Turning to `C[C@]12CC[C@@H]3c4ccc(O)cc4CC[C@H]3[C@@H]1CC[C@@H]2O` [Estradiol], the cell viability stood at 96.7%.

As for `CC[C@H](/C=C/[C@@H](C)[C@H]1CC[C@H]2[C@@H]3CCC4=CC(=O)CC[C@]4(C)[C@H]3CC[C@]12C)C(C)C`, the cell viability is 108%. On to `CC(=O)CCCCn1c(=O)c2c(ncn2C)n(C)c1=O`, for which the cell viability stood at 104%. As for `COc1c(O)cc2oc3cc(O)c(CC=C(C)C)c(O)c3c(=O)c2c1CC=C(C)C` [alpha-MANGOSTIN], the cell viability amounted to 95.2%. In the case of `COc1cc(C(C)=O)cc(OC)c1O`, the cell viability worked out at 105%.

`COC(=O)C[C@H]1C(C)(C)C(=O)[C@@H]2CC3C4=CC(=O)O[C@@H](c5ccoc5)[C@]4(C)CC[C@@H]3[C@@]1(C)C2=O` (some centres not stated): the cell viability is 98.6%. Turning to `O=C(c1ccc(OCCN2CCCCC2)cc1)c1c(-c2ccc(O)cc2)sc2cc(O)ccc12` [Evista (Raloxifene Hydrochloride)], the cell viability was 95.1%. In the case of `O=C(Cc1ccc(-c2ccc(OCCN3CCOCC3)cc2)cn1)NCc1ccccc1` it was 8.82%. For the molecule `O=C(c1ccc(OCCN2CCCCC2)cc1)c1c(-c2ccc(O)cc2)sc2cc(O)ccc12`, the cell viability worked out at 83.3%.

Turning to `CCCCOc1ccc(OCCCN2CCOCC2)cc1`, the cell viability was 97.5%. The same measure for `COC(=O)C(Cc1ccccc1)NC(=O)/C(=C1/OC(=O)C(c2ccccc2)=C1O)c1ccccc1` (configuration not stated): 105%. `CC1(C)CC[C@]2(C(=O)O)CC[C@]3(C)C(=CCC4[C@@]5(C)CC[C@@H](O)C(C)(C)C5CC[C@]43C)C2C1` (some centres not stated): the cell viability turned out to be 102%. Take `COc1ccc(-c2coc3cc(O)ccc3c2=O)c(O)c1O`: the cell viability turned out to be 99.7%. Turning to `CC(=O)O[C@H]1CC[C@]2(C)[C@H]3CC[C@@]4(C)[C@H](c5ccoc5)OC(=O)[C@H]5O[C@]54[C@]3(C)[C@H](OC(C)=O)C[C@H]2C1(C)C` [3beta-ACETOXYDEOXODIHYDROGEDUNIN], the cell viability came out at 91.2%. In the case of `COc1ccc2oc(-c3ccccc3)c(OC)c(=O)c2c1` it was 98.7%. The same measure for `COc1ccc(-c2cc(=O)c3c(OC)c(OC)c(OC)cc3o2)cc1OC`: 105%. On to `COc1ccc([C@@H]2CC(=O)c3c(O)cc(O[C@@H]4O[C@H](CO[C@@H]5O[C@@H](C)[C@H](O)[C@@H](O)[C@H]5O)[C@@H](O)[C@H](O)[C@H]4O)cc3O2)cc1O`, for which the cell viability is 92.8%.

On to `c1ccc(-c2nn3c(c2-c2ccnc4cc(OCCN5CCOCC5)ccc24)CCC3)nc1`, for which the cell viability turned out to be 94.6%.

Regarding `CC12CCC3C(CC3(C)C)C(C)(CCC1=O)O2` (configuration not stated), the cell viability was found to be 103%. With `C=CCSCC(N)C(=O)O` (configuration not stated), the cell viability was 121%. In the case of `CCCCc1nc2cc(/C=C/C(=O)NO)ccc2n1CCN(CC)CC` [SB939 (Pracinostat)] it was 1.57%; in that of `CC1=CC(=O)CC(C)(C)C1(O)/C=C/C(C)=C\C(=O)O` (mixture of isomers) [ABSCISIC ACID (cis,trans; +/-)], 102%; in that of `O=Cc1ccccc1O[C@@H]1O[C@H](CO)[C@@H](O)[C@H](O)[C@H]1O`, 102%. For the molecule `C[C@H](NC(=O)Cc1cc(F)cc(F)c1)C(=O)N[C@H](C(=O)OC(C)(C)C)c1ccccc1`, the cell viability is 76.1%.

For the molecule `COc1cc(OC)c2c(OC)c(-c3ccc4c(c3)OCO4)c(=O)oc2c1`, the cell viability turned out to be 101%. `COc1cc(OC)c2c(c1)OC(c1ccccc1)CC2=O` (configuration not stated): the cell viability was 105%.

`COc1cc2c3cc1Oc1cc(ccc1O)C[C@@H]1c4c(cc(OC)c(O)c4Oc4ccc(cc4)C[C@@H]3N(C)CC2)CC[N+]1(C)C`: the cell viability worked out at 100%. In the case of `NC(=O)Nc1cc(-c2cccc(F)c2)sc1C(=O)N[C@H]1CCCNC1` it was 5.84%; in that of `CC(=O)O[C@H]1C[C@@H](OC(C)=O)C(C)(C)C2CC(=O)[C@]3(C)C(CC[C@@]4(C)[C@H](C(=O)O)OC(=O)C5OC543)[C@]21C` (some centres not stated), 89.8%. As to `CC(=O)O[C@H]1C[C@@H](OC(C)=O)C(C)(C)[C@@H]2C[C@@H](OC(C)=O)[C@@]3(C)C4=CC(=O)O[C@@H](c5ccoc5)[C@]4(C)CC[C@@H]3[C@@]12C`, the cell viability was 94.5%.

With `COC1=CC(=O)C(O)=C/C1=C\C=C\c1ccccc1`, the cell viability stood at 95%. As for `Cc1cc(O)cc(O)c1C(=O)O`, the cell viability came out at 115%. In the case of `NCCC(=O)N[C@@H](Cc1c[nH]cn1)C(=O)O` it was 89.7%; in that of `O=C(O)C1CC([C@@H]2CCCCN2)CN2CCCCC12` (some centres not stated), 101%. In the case of `CC(C)n1nc(-c2ccc3oc(N)nc3c2)c2c(N)ncnc21` it was 21.6%. On to `CCN1CCN(Cc2ccc(-c3cc4c(N[C@H](C)c5ccccc5)ncnc4[nH]3)cc2)CC1`, for which the cell viability came out at 53.4%. Take `COC(=O)c1c(C)c2c(c(C)c1O)OC(=O)c1c(C)c(Cl)c(O)c(Cl)c1O2`: the cell viability was 108%. Regarding `O=C(Cc1cccs1)N[C@@H]1C(=O)N2C(C(=O)[O-])=C(C[n+]3ccccc3)CS[C@H]12`, the cell viability is 96.4%.

As to `COC1=CC(=O)C(C(=O)c2ccccc2)=CC1=O`, the cell viability turned out to be 103%. Regarding `C[C@]1(c2nc3c(C(N)=O)cccc3[nH]2)CCCN1` [ABT-888 (Veliparib)], the cell viability is 101%. `Cc1ccc(C(=O)Nc2ccc(S(=O)(=O)O)c3cc(S(=O)(=O)O)cc(S(=O)(=O)O)c23)cc1NC(=O)c1cccc(NC(=O)Nc2cccc(C(=O)Nc3cc(C(=O)Nc4ccc(S(=O)(=O)O)c5cc(S(=O)(=O)O)cc(S(=O)(=O)O)c45)ccc3C)c2)c1`: the cell viability was 111%.

In the case of `Cc1ccc(NC(=O)c2cccc(C(C)(C)C#N)c2)cc1Nc1ccc2ncn(C)c(=O)c2c1`, the cell viability was 42.7%. Take `COC(=O)Nc1ccc(-c2nc(N3CCOCC3)c3cnn(C4CCN(C(=O)OC)CC4)c3n2)cc1`: the cell viability was 25.9%. As to `c1ccc2c(-c3cnn4cc(-c5ccc(N6CCNCC6)cc5)cnc34)ccnc2c1`, the cell viability is 37.8%. With `NC1(C(=O)O)CCCC1`, the cell viability worked out at 93.7%.

With `CN(C)Cc1c(C(=O)NCCOc2ccc(C(=O)NO)cc2)oc2ccccc12`, the cell viability stood at 1.01%. In the case of `CC/C(=C(\c1ccccc1)c1ccc(OCCN(C)C)cc1)c1ccccc1` [Tamoxifen Citrate (Nolvadex)] it was 53.6%. In the case of `COc1cc(C(=O)NCc2ccc(OCCN(C)C)cc2)cc(OC)c1OC` it was 97.1%; in that of `CC/C(=C(\c1ccccc1)c1ccc(OCCN(C)C)cc1)c1ccccc1`, 105%.

For the origin of these results see the supplement of paper PMC11150407.
